Experiment [1] deals with Sphingosine kinase 1 (Homo sapiens) (UniProt Q9NYA1). The conditions noted are these: at 1 µM.
Experiment [2] concerns the target T1, Sphingosine kinase 2 (Homo sapiens) (UniProt Q9NRA0).
T1 sequence (whole entry): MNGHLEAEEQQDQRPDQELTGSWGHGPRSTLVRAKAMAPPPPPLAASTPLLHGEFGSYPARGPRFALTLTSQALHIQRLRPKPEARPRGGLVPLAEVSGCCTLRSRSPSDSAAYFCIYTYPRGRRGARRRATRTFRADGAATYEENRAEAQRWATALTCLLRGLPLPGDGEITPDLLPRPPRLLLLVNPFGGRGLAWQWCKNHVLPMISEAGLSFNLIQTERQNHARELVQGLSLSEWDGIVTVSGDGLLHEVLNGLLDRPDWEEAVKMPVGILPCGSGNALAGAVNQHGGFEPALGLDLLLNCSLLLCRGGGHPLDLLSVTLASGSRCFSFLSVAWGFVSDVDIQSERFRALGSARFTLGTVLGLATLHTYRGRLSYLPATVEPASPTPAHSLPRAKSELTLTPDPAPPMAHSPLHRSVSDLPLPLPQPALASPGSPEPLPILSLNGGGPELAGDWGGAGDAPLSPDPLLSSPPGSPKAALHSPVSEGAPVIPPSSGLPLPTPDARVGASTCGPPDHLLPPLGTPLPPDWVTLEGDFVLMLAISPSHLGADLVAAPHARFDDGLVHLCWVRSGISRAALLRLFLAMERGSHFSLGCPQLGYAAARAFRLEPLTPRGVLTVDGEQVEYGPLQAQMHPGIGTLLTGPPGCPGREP
The conditions noted are these: at 0.1 µM.

Experiment [3] concerns the target T1, Sphingosine kinase 2 (Homo sapiens). The conditions noted are these: at 1 µM.
Experiment [4] has as its target Casein kinase II subunit alpha (Homo sapiens) (UniProt P68400). Conditions: at 0.1 µM.
Experiment [5] shares this target. Conditions: at 1 µM.
In experiment [6] the target is T2, Inhibitor of nuclear factor kappa-B kinase subunit alpha (Homo sapiens) (UniProt O15111).
T2 sequence (whole entry): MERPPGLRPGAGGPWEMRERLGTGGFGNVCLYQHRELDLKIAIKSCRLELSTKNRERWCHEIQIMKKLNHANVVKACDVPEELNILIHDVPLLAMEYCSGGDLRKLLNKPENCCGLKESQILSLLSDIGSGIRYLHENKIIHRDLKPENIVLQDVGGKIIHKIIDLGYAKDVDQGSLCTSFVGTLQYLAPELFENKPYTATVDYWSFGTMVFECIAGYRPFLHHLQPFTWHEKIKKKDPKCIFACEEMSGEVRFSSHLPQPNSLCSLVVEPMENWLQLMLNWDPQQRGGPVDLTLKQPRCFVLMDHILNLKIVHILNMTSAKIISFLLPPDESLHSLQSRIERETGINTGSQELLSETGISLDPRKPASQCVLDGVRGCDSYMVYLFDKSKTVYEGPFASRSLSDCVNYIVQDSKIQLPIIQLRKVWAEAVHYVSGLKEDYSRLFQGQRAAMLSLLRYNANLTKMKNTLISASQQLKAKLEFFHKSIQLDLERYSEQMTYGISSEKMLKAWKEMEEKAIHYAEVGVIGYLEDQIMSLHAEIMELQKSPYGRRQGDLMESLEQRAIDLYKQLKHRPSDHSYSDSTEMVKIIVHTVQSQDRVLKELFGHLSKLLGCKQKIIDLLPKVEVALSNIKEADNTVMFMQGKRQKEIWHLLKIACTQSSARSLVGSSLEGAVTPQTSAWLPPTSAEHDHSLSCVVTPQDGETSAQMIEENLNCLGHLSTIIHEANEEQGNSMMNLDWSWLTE
The conditions noted are these: at 0.1 µM.

In experiment [7] the target is T2, Inhibitor of nuclear factor kappa-B kinase subunit alpha (Homo sapiens). Conditions: at 1 µM.
The target in experiment [8] is T3, Inhibitor of nuclear factor kappa-B kinase subunit beta (Homo sapiens) (UniProt O14920).
T3 sequence (whole entry): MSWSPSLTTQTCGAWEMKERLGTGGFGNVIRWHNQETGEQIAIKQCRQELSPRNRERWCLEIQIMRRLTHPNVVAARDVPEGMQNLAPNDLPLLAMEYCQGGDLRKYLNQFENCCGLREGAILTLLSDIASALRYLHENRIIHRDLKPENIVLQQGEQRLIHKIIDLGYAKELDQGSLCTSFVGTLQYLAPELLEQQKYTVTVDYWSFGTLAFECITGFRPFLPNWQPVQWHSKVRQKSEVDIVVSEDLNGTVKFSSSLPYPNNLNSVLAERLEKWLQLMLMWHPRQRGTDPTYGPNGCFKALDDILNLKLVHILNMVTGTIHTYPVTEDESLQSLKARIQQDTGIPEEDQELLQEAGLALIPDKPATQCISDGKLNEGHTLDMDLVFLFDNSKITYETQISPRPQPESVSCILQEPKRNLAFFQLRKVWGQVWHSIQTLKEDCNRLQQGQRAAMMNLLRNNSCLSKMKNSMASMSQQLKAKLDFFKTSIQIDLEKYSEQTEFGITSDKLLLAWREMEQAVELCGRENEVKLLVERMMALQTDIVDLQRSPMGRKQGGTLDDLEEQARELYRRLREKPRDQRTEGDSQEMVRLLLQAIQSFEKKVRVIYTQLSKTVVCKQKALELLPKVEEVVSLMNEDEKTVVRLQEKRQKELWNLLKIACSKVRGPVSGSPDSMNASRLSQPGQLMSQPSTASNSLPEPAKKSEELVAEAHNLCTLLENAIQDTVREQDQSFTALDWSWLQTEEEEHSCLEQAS
The conditions noted are these: at 0.1 µM.

Experiment [9] deals with T3, Inhibitor of nuclear factor kappa-B kinase subunit beta (Homo sapiens). Conditions: at 1 µM.
The target in experiment [10] is T4, Inhibitor of nuclear factor kappa-B kinase subunit epsilon (Homo sapiens) (UniProt Q14164).
T4 sequence (whole entry): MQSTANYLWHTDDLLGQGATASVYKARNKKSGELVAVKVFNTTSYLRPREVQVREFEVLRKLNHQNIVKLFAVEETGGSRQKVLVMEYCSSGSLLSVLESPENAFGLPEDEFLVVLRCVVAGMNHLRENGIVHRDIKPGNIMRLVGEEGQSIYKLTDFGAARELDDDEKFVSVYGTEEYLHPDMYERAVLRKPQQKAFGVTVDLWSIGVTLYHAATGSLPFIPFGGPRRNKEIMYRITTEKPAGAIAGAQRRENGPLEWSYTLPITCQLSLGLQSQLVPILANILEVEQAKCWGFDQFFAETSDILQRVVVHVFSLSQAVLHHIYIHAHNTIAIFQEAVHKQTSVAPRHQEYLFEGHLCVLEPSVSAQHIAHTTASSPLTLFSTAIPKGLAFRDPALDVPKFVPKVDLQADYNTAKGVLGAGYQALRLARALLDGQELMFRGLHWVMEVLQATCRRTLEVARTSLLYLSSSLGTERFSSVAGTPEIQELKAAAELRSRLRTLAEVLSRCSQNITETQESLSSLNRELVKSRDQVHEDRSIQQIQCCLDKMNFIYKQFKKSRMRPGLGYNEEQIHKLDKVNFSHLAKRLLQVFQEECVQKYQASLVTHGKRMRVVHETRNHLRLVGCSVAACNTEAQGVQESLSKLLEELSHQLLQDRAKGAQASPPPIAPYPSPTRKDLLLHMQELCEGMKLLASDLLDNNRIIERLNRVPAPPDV
Conditions: at 0.1 µM.

For experiment [11], the target named is T4, Inhibitor of nuclear factor kappa-B kinase subunit epsilon (Homo sapiens). Conditions: at 1 µM.
The target of experiment [12] is T5, Serine/threonine-protein kinase Nek1 (Homo sapiens) (UniProt Q96PY6).
T5 sequence (whole entry): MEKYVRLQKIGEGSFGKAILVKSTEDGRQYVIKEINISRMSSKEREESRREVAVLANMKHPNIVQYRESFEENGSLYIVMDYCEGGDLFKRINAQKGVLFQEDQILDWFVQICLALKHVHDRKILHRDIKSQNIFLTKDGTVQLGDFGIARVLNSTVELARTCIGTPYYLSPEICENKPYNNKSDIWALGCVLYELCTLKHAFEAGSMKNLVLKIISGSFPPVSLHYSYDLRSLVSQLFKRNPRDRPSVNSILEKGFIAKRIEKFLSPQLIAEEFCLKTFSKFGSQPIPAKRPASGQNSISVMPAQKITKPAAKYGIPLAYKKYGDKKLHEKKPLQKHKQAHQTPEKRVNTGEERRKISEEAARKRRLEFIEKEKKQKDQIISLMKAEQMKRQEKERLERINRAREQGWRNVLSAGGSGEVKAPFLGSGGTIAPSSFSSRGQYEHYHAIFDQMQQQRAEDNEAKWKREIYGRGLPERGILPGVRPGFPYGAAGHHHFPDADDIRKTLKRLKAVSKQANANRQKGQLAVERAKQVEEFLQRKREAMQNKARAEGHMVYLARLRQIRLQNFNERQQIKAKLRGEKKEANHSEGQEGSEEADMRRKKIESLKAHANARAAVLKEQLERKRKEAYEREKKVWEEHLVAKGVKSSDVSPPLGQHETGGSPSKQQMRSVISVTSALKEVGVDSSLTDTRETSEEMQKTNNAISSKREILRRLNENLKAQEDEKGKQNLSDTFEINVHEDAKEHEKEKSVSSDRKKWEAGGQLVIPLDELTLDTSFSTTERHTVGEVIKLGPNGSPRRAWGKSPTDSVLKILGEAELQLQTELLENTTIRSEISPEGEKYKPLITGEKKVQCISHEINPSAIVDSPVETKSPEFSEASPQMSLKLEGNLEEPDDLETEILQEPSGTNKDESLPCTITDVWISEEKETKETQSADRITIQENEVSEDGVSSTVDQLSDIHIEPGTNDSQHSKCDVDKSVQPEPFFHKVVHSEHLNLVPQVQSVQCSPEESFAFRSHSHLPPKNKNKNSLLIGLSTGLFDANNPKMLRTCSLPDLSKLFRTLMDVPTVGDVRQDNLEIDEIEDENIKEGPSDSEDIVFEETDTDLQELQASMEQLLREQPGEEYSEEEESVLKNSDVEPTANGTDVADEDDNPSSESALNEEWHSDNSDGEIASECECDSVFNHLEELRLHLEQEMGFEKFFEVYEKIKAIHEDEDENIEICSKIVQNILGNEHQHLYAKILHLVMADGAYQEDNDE
Conditions: at 0.1 µM.

For experiment [13], the target named is T5, Serine/threonine-protein kinase Nek1 (Homo sapiens). The conditions noted are these: at 1 µM.
Experiment [14] deals with T6, Serine/threonine-protein kinase Nek2 (Homo sapiens) (UniProt P51955).
T6 sequence (whole entry): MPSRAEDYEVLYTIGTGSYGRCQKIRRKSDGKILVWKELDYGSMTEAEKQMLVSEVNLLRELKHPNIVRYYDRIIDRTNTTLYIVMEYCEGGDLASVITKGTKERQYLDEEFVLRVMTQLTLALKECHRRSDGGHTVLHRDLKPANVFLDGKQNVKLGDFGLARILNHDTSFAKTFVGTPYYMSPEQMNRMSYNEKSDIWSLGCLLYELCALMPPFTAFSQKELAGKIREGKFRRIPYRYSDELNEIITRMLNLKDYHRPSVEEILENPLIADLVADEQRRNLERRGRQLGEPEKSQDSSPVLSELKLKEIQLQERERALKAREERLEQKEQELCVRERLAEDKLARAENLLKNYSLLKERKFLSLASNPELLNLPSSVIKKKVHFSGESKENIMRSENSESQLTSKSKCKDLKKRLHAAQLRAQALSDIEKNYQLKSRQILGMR
The conditions noted are these: at 0.1 µM.

The target in experiment [15] is T6, Serine/threonine-protein kinase Nek2 (Homo sapiens). The conditions noted are these: at 1 µM.
Experiment [16] addresses Serine/threonine-protein kinase Nek6 (Homo sapiens) (UniProt Q9HC98). Conditions: at 0.1 µM.
Experiment [17] has the same target. The conditions noted are these: at 1 µM.
For experiment [18], the target named is Serine/threonine-protein kinase Nek7 (Homo sapiens) (UniProt Q8TDX7). Conditions: at 0.1 µM.
Serine/threonine-protein kinase Nek7 (Homo sapiens), sequence (Q8TDX7 whole entry, looked up): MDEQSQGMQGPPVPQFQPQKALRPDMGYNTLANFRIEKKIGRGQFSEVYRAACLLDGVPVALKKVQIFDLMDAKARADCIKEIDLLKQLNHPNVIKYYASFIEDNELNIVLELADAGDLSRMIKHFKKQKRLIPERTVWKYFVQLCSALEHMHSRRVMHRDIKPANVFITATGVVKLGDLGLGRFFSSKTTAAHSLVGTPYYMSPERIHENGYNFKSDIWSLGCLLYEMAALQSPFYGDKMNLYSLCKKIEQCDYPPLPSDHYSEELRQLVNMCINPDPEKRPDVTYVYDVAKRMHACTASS
Experiment [19] has the same target. The conditions noted are these: at 1 µM.
Experiment [20] concerns the target T7, Serine/threonine-protein kinase Nek9 (Homo sapiens) (UniProt Q8TD19).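 Note: reported value is the mean percent inhibition of NEK9.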
T7 sequence (whole entry): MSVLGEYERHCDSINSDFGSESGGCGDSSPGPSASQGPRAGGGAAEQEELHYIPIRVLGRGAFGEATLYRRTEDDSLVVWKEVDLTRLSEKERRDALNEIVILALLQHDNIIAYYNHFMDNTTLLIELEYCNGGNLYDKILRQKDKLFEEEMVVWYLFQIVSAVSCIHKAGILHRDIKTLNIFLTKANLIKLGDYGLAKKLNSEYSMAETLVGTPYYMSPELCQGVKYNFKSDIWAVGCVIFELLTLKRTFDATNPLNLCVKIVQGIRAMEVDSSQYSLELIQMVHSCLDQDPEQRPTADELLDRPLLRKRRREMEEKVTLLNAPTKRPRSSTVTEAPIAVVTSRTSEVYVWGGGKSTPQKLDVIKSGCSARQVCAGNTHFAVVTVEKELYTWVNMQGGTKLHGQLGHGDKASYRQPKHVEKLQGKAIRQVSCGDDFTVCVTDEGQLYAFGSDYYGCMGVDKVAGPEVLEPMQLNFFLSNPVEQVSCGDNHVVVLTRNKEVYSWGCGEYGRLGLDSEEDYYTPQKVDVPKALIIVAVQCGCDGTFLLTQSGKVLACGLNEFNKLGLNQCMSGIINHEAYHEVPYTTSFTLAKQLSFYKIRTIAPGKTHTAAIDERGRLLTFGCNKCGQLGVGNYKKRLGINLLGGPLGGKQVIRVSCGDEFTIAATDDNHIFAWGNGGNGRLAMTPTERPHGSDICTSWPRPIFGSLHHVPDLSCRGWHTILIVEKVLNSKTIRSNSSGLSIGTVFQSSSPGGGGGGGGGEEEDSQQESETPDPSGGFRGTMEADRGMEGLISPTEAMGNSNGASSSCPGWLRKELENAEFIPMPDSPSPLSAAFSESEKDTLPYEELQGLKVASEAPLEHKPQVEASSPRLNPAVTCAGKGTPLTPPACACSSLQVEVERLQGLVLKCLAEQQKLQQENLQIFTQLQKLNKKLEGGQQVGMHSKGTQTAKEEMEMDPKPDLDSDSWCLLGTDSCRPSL
The conditions noted are these: at 0.1 µM.

What is called inhibition is the relative decrease from the control value, in per cent.

The structures appear in SMILES notation.

Casein kinase II subunit alpha (Homo sapiens), sequence (P68400 whole entry, looked up): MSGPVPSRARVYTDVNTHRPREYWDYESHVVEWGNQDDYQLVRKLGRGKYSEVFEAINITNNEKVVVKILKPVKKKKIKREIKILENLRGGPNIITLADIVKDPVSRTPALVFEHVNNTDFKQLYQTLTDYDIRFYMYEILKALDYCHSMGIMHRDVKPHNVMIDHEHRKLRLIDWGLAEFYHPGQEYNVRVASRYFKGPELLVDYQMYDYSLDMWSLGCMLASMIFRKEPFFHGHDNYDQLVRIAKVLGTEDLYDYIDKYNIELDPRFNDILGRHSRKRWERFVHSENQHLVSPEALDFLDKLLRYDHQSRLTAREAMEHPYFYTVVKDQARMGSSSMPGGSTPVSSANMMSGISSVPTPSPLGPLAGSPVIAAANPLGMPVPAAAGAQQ
Serine/threonine-protein kinase Nek6 (Homo sapiens), sequence (Q9HC98 whole entry): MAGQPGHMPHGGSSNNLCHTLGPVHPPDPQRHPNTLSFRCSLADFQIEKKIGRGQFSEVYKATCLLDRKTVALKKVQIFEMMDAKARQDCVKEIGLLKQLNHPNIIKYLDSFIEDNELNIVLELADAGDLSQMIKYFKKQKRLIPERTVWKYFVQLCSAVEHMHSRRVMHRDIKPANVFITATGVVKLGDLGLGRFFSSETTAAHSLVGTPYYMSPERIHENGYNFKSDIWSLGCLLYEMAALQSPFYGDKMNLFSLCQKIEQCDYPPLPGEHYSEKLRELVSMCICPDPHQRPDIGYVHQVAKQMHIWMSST
Sphingosine kinase 1 (Homo sapiens), sequence (Q9NYA1 whole entry): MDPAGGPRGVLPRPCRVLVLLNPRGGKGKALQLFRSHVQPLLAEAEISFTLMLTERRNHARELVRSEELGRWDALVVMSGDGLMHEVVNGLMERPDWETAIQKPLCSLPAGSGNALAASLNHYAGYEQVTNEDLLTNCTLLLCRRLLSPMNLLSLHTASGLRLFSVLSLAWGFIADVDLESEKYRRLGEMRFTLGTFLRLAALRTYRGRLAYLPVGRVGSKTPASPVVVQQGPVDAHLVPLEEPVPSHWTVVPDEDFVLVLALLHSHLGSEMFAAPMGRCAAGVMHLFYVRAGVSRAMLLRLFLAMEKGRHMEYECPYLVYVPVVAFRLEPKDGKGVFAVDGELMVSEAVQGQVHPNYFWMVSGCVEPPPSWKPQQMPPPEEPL

With `CC1=C(C(=O)Nc2ccc3[nH]nc(C)c3c2)C(c2ccc(C(F)(F)F)cc2)CC(=O)N1` (stereo not given), the inhibition was -1.2% in experiment [1]; -0.06% in experiment [2]; -2.04% in [3]; 1.79% in experiment [4]; 2.97% in experiment [5]; 3.27% in [6]. In addition, the inhibition is -5.37% in [7]; 2.18% in experiment [8]; 0.69% in [9]; 0.85% in experiment [10]; 2.46% in [11]; 1.56% in [12]. The inhibition was 2.57% in [13]; 3.16% in experiment [14]; 3.29% in experiment [15]; 1.24% in experiment [16]; -1.35% in experiment [17]; 3.34% in [18]. Besides, the inhibition in [19] worked out at 2.74%; in [20] it was 1.92%.

Values taken from ChEMBL document CHEMBL1961873, “Compounds: GSK PKIS; Assays: Nanosyn kinase panel” (2012).
